Source: ChEMBL document CHEMBL2218924, “A broad activity screen in support of a chemogenomic map for kinase signalling research and drug discovery” (Biochem J, 2013)

Legend:
[1] = biological target: Serine/threonine-protein kinase SIK1 (Homo sapiens) (UniProt P57059); conditions: at 10 µM
[2] = biological target: Serine/threonine-protein kinase 33 (Homo sapiens) (UniProt Q9BYT3); conditions: at 1 µM
[3] = biological target: Serine/threonine-protein kinase 33 (Homo sapiens) (UniProt Q9BYT3); conditions: at 10 µM
[4] = biological target: Tyrosine-protein kinase SYK (Homo sapiens) (UniProt P43405); conditions: at 1 µM
[5] = biological target: Tyrosine-protein kinase SYK (Homo sapiens) (UniProt P43405); conditions: at 10 µM
[6] = biological target: T1, Serine/threonine-protein kinase TAO1 (Homo sapiens) (UniProt Q7L7X3); conditions: at 1 µM
T1 sequence (whole entry): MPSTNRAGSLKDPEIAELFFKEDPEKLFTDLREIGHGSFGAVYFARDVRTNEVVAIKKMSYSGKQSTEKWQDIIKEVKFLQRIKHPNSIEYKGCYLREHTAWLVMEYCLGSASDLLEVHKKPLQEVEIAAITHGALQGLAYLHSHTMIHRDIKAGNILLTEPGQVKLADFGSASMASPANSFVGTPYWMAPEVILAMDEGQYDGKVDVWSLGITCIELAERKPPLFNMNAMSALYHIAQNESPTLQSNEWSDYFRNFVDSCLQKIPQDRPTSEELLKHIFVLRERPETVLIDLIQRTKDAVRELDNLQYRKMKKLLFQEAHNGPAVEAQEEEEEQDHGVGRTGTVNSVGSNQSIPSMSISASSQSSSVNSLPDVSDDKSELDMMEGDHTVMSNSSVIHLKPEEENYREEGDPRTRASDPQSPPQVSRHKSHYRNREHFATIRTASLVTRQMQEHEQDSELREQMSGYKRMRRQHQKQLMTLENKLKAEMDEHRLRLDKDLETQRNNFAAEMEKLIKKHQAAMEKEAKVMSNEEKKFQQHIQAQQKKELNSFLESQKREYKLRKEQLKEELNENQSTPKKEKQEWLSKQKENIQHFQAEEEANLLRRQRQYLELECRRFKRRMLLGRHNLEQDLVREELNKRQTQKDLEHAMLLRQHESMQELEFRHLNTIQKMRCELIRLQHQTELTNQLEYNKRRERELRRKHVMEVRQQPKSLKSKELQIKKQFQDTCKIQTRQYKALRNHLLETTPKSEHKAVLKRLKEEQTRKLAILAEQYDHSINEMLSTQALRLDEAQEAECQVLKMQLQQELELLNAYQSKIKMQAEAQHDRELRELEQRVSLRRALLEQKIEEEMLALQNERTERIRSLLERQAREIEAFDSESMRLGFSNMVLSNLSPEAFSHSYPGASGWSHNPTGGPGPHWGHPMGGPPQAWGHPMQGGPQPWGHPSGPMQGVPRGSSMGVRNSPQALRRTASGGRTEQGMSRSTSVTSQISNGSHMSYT

[7] = biological target: T1, Serine/threonine-protein kinase TAO1 (Homo sapiens); conditions: at 10 µM
[8] = biological target: T2, Serine/threonine-protein kinase TAO2 (Homo sapiens) (UniProt Q9UL54); conditions: at 1 µM
T2 sequence (whole entry): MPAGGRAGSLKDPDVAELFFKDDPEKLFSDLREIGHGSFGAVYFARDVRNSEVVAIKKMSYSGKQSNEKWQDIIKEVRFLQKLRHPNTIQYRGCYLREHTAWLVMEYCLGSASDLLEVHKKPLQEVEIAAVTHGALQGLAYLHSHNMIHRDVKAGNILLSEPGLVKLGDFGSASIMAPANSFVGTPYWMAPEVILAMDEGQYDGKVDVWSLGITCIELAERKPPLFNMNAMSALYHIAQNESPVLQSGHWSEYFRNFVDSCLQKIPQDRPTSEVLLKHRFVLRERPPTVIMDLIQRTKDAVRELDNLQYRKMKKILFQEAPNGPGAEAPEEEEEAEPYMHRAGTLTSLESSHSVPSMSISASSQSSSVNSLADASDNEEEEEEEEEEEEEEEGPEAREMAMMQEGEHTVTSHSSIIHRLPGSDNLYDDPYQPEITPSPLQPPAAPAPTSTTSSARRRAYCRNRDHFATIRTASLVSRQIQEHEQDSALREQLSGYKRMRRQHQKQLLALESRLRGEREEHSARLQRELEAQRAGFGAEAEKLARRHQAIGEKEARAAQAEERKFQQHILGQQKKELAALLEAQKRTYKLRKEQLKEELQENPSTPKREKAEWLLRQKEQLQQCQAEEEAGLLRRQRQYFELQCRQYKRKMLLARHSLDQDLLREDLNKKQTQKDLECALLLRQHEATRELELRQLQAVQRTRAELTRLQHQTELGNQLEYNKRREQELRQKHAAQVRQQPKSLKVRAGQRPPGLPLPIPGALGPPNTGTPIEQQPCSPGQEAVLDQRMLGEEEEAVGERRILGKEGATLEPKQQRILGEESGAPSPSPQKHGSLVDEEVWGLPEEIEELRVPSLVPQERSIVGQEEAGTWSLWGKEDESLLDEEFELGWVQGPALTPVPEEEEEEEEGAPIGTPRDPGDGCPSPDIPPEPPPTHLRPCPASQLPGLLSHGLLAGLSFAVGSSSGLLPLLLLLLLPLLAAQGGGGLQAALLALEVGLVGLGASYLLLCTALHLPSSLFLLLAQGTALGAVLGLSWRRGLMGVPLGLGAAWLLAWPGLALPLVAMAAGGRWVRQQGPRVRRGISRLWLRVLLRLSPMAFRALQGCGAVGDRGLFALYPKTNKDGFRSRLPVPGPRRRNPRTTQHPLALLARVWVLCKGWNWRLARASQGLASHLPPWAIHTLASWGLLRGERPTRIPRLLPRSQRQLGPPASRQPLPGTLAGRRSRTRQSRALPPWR

[9] = biological target: T2, Serine/threonine-protein kinase TAO2 (Homo sapiens); conditions: at 10 µM
[10] = biological target: T3, Serine/threonine-protein kinase TAO3 (Homo sapiens) (UniProt Q9H2K8); conditions: at 1 µM
T3 sequence (whole entry): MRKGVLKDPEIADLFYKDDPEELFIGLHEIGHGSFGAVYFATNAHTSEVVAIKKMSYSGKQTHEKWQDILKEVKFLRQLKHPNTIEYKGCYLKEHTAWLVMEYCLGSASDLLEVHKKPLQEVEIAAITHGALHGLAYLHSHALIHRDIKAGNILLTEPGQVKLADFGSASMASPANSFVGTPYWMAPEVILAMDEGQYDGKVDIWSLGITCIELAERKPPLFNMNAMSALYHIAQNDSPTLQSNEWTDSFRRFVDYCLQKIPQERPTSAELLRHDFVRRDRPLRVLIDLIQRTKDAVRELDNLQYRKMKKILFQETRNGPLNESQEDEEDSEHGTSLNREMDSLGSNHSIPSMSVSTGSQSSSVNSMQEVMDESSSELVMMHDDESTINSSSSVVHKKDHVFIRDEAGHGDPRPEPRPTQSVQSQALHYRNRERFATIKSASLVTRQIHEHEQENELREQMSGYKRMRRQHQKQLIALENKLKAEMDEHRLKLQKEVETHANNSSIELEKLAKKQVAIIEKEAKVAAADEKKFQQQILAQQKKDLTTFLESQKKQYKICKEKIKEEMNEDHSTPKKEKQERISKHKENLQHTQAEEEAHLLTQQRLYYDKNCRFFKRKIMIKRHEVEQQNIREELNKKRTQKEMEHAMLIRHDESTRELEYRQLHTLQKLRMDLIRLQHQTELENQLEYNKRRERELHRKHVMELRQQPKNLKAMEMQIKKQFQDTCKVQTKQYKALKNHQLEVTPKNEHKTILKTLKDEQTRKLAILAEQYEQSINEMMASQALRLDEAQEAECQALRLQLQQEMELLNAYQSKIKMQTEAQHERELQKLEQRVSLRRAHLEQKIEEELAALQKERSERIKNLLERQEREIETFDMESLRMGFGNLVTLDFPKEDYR

[11] = biological target: T3, Serine/threonine-protein kinase TAO3 (Homo sapiens); conditions: at 10 µM
[12] = biological target: T4, Serine/threonine-protein kinase TBK1 (Homo sapiens) (UniProt Q9UHD2); conditions: at 1 µM
T4 sequence (whole entry): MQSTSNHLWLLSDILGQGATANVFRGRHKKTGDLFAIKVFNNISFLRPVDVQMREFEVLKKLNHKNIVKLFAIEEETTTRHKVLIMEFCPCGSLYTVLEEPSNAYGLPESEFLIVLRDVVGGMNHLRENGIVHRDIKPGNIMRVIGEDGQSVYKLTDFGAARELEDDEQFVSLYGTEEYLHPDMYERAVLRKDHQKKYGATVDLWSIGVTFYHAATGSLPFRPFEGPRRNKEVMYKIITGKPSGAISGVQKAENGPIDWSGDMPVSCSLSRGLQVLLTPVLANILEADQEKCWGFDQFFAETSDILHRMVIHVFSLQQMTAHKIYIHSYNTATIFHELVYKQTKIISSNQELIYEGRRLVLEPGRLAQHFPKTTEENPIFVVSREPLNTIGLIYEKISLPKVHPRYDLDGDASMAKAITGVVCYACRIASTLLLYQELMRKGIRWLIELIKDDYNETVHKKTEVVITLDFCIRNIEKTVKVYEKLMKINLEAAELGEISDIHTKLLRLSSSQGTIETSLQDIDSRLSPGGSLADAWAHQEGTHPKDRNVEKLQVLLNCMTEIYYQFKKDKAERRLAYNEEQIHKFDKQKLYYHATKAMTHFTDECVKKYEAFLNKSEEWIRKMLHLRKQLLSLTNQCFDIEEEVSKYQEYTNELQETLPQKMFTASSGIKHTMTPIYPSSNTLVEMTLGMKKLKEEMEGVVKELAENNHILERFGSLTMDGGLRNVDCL

[13] = biological target: SRSF protein kinase 2 (Homo sapiens) (UniProt P78362); conditions: at 10 µM
[14] = biological target: T5, Mitogen-activated protein kinase kinase kinase 7 (Homo sapiens) (UniProt O43318); conditions: at 10 µM
T5 sequence (whole entry): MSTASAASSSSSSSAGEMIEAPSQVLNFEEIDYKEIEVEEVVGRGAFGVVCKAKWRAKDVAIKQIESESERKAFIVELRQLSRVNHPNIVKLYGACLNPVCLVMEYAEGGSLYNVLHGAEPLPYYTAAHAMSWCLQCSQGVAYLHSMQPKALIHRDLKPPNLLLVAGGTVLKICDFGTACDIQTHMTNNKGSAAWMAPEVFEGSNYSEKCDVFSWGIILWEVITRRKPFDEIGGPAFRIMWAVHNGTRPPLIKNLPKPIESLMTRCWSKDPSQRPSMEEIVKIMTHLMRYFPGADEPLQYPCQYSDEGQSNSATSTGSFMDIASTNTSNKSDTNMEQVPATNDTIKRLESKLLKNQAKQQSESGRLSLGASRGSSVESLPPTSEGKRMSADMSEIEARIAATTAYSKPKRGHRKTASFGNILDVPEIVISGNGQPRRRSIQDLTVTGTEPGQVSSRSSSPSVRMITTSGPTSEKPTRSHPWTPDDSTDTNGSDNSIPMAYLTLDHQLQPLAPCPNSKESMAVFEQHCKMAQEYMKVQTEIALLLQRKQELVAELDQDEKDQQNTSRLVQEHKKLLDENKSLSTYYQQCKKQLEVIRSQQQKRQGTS

[15] = biological target: SRSF protein kinase 2 (Homo sapiens) (UniProt P78362); conditions: at 1 µM
[16] = biological target: Serine/threonine-protein kinase PLK2 (Homo sapiens) (UniProt Q9NYY3); conditions: at 1 µM
[17] = biological target: Serine/threonine-protein kinase PLK2 (Homo sapiens) (UniProt Q9NYY3); conditions: at 10 µM
[18] = biological target: T5, Mitogen-activated protein kinase kinase kinase 7 (Homo sapiens); conditions: at 1 µM

Chain of SRSF protein kinase 2 (Homo sapiens) (P78362 whole entry, looked up): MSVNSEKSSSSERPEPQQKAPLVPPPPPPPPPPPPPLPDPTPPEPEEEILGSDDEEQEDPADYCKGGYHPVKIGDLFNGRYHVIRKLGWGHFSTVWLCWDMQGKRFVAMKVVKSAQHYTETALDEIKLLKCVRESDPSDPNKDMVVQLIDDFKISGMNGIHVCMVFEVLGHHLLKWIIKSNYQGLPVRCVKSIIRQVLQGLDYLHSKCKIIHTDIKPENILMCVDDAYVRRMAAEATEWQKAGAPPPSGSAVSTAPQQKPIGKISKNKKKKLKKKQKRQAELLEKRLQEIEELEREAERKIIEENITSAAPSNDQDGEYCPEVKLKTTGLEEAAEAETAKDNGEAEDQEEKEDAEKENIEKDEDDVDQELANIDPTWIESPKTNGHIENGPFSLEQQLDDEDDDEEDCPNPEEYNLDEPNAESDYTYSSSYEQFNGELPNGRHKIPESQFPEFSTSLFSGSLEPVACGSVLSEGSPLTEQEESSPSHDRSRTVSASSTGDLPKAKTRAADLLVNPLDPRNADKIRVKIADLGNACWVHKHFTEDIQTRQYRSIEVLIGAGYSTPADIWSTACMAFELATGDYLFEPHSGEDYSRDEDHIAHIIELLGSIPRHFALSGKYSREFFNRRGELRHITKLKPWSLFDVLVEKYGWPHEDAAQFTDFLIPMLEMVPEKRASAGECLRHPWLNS
Chain of Serine/threonine-protein kinase 33 (Homo sapiens) (Q9BYT3 whole entry, looked up): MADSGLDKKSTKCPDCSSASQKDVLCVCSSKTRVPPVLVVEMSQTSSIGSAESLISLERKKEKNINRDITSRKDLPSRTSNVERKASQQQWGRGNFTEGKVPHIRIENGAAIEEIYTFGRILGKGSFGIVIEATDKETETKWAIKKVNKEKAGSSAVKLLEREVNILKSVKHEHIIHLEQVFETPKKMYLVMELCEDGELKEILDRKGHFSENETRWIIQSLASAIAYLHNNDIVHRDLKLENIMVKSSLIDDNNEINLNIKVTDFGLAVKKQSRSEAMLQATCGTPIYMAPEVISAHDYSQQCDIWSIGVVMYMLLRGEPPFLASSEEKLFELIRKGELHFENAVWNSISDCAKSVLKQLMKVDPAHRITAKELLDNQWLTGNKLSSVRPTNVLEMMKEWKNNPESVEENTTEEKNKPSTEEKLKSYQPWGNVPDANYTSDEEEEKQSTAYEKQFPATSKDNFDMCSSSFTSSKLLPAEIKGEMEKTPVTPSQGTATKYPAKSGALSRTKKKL
Chain of Serine/threonine-protein kinase SIK1 (Homo sapiens) (P57059 whole entry): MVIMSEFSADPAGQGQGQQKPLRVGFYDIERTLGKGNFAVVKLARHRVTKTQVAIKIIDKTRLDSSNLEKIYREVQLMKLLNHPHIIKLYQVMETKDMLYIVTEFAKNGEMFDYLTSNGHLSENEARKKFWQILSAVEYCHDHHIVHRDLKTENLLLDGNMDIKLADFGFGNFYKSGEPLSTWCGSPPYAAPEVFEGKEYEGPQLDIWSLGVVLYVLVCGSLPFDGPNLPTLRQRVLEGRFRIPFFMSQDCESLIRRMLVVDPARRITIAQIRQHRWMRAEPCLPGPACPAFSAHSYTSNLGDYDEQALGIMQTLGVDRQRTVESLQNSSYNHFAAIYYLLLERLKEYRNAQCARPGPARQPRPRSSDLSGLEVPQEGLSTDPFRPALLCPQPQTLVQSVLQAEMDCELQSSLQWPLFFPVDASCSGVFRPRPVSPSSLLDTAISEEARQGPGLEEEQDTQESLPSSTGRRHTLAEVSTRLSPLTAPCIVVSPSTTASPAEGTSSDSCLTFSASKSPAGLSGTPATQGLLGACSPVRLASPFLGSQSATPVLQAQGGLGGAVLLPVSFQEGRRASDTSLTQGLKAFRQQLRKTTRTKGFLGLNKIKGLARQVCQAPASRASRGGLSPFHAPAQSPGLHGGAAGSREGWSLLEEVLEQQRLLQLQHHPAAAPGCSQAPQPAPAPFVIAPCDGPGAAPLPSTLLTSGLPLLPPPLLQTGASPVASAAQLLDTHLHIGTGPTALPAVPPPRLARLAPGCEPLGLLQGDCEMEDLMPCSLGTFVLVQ
Chain of Serine/threonine-protein kinase PLK2 (Homo sapiens) (Q9NYY3 whole entry, looked up): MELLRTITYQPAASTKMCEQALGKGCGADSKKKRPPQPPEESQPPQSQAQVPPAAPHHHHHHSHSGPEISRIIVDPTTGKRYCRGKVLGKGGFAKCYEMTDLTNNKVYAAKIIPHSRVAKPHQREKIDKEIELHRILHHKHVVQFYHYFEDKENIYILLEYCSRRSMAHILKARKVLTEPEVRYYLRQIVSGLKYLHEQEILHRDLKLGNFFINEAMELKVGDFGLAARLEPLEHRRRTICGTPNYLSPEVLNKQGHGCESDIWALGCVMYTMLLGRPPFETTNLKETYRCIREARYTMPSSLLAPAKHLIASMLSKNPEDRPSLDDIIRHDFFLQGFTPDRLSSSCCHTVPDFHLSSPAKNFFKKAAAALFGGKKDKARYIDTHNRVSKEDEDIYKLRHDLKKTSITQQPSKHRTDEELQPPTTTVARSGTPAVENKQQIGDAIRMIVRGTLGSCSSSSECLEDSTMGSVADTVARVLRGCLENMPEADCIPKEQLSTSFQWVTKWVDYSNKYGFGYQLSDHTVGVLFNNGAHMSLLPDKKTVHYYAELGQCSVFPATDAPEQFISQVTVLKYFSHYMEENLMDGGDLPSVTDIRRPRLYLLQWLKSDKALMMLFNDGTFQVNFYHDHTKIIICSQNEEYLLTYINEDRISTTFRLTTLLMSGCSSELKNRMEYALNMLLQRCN

## Cn1c2ccccc2c2c3c(c4c5ccccc5n(CCC#N)c4c21)CNC3=O
[1]
  residual activity: 24%
[2]
  residual activity: 6%
[3]
  residual activity: 14%
[4]
  residual activity: 3%
[5]
  residual activity: 5%
[6]
  residual activity: 7%
[7]
  residual activity: 10%
[8]
  residual activity: 10%
[9]
  residual activity: 9%
[10]
  residual activity: 19%
[11]
  residual activity: 16%
[12]
  residual activity: 11%

## Nc1nccc(-c2c(-c3ccc(F)cc3)ncn2C2CCNCC2)n1
[1]
  residual activity: 54%
[13]
  residual activity: 70%
[14]
  residual activity: 79%
[9]
  residual activity: 80%

## N#Cc1c(NC(=O)c2cccc3ccccc23)sc2c1CCCC2
[13]
  residual activity: 92%
[3]
  residual activity: 92%
[14]
  residual activity: 93%
[7]
  residual activity: 93%
[9]
  residual activity: 99%
[11]
  residual activity: 88%
[12]
  residual activity: 67%

## CCN1/C(=C/C(C)=O)Sc2ccc(OC)cc21
[2]
  residual activity: 82%
[3]
  residual activity: 58%
[14]
  residual activity: 80%
[6]
  residual activity: 75%
[7]
  residual activity: 46%
[12]
  residual activity: 70%

## O=C(CCCc1ccc(-c2ccccc2F)cc1)Nc1ccc(O)cc1
[15]
  residual activity: 106%
[13]
  residual activity: 100%
[2]
  residual activity: 100%
[3]
  residual activity: 108%
[16]
  residual activity: 109%
[17]
  residual activity: 106%
[4]
  residual activity: 100%
[5]
  residual activity: 79%
[18]
  residual activity: 93%
[14]
  residual activity: 92%
[6]
  residual activity: 103%
[7]
  residual activity: 95%
[8]
  residual activity: 105%
[9]
  residual activity: 102%
[10]
  residual activity: 100%
[11]
  residual activity: 94%
[12]
  residual activity: 90%
